Compound activity as filed in PubChem.
A selection: hits, their analogues and other compounds. The true share with any hit is near 11%.
Luciferase inh = inhibitors of firefly (Photinus pyralis) luciferase; purified P. pyralis luciferase, luminescence, biochemical; Potency, µM (top dose mostly 115 µM), usual class: inhibitors; hit rate 2.5% among 76,000; AID 1347043; also: % is scaled to controls: 0 for no effect and ±100 for the full control effect; nearly all actives have a fitted effect of over 65% in size
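Cell-free enzyme assay, 10nM P. pyralis luciferase, luciferin and ATP each at 10uM. Inhibition profiled over a 6-point titration, read as luminescence.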
HEK cytotox = kills HEK 293 cells. Potency, µM (highest dose often 115 µM), for inactives: top-dose activity change, negative = cytotoxicity, most hits filed as inhibitors. hit rate 6.6% among 94,000. HEK 293 viability, ATP luminescence (CellTiter-Glo), 48-72 h; also: % is scaled to controls: 0 for no effect and ±100 for the full control effect; nearly all actives have a fitted effect of over 60% in size
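Pintool-delivered compounds were incubated with HEK 293 cells (250 cells/well) at 37 degree Celsius for 48 or 72 hr. ATP-dependent luminescence (CellTiter-Glo) then reported remaining viable cells.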
3T3 cytotox = kills NIH 3T3 cells; NIH 3T3 viability, CellTiter-Glo ATP luminescence, 48-72 h; hit rate 4.3% among 94,000; AID 1345082; Potency, µM (highest dose often 96.7 µM), inactives show at the highest dose activity change, negative = cytotoxicity, most hits filed as inhibitors; also: % is scaled to controls: 0 for no effect and ±100 for the full control effect; nearly all actives have a fitted effect of over 55% in size
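Mouse fibroblast NIH 3T3 cells, 400 per well, received compound via pintool and were incubated for 48 or 72 hr prior to CellTiter-Glo ATP luminescence measurement.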
NPR1 antag = blocks ANP-stimulated signaling of human Npr1 receptor | AID 1347048 | hit rate 1.6% among 76,000 | Potency, µM (titrated, usually from 46.3 µM), for the others: top-dose activity change, negative = inhibition, hits mostly inhibitors | HEK293 hNpr1 GloSensor cGMP, ANP-stimulated luminescence | P16066; calls by dose curve; also: % is scaled to controls: 0 for no effect and ±100 for the full control effect; nearly all actives have a fitted effect of over 60% in size
Target sequence (P16066 whole entry, looked up): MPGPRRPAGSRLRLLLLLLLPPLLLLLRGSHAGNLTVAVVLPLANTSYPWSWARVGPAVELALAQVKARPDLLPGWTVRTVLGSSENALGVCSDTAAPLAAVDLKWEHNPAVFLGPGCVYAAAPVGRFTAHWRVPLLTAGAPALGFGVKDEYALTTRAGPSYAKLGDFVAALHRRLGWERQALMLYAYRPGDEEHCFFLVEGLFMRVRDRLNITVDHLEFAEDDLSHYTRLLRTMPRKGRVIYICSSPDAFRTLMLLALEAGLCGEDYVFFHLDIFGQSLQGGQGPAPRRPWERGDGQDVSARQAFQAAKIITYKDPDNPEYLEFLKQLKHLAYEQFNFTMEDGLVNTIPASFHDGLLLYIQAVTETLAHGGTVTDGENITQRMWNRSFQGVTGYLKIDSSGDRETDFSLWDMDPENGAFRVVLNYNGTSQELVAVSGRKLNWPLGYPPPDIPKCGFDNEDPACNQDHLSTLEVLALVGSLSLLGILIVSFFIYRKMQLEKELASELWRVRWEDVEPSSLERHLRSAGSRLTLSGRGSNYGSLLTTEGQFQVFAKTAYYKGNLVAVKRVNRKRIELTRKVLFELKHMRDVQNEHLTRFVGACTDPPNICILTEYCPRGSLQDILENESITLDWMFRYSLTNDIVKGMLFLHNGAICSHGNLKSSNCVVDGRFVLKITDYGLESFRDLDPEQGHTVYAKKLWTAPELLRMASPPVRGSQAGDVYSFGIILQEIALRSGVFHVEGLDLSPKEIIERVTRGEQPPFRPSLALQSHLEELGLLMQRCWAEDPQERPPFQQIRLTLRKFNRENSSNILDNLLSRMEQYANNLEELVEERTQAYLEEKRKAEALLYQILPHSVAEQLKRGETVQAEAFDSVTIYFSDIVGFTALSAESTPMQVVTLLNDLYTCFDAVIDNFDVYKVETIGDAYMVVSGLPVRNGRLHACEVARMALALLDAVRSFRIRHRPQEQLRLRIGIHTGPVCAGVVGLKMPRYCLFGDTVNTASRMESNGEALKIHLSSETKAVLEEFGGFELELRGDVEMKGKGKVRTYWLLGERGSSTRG
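HEK293 cells stably expressing human Npr1 and cGMP GloSensor pGS-40F, loaded 2 h with 2% GloSensor reagent, given compound 30 min at room temperature. Luminescence read before and 20 min after 0.1 nM hNppA.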
NPR1 antag cnf = confirmation of human Npr1 natriuretic peptide receptor antagonists; shares compounds with NPR1 antag; HEK293 hNpr1 cGMP GloSensor luminescence, ANP-stimulated; Potency, µM (series often up to 57.6 µM), for the others: at the highest dose activity change, negative = inhibition, usual class: inhibitors; hit rate 76% among 1,400; AID 1347044; calls by dose curve; also: nearly all actives have a fitted effect of over 70% in size
Npr2 selectivity = selectivity test of Npr1 antagonists against human Npr2; shares compounds with NPR1 antag; HEK293 hNpr2 GloSensor cGMP luminescence, CNP-stimulated; Potency, µM (series often up to 57.6 µM), for the others: top-dose activity change, negative = inhibition, actives largely listed as inhibitors; hit rate 67% among 1,400; AID 1347046; calls by dose curve; also: nearly all actives have a fitted effect of over 70% in size
FLuc inh counter = FLuc enzyme inhibition, Npr1 counter-screen; shares compounds with NPR1 antag; purified FLuc enzyme, luminescence, Km substrate; Potency, µM (titrated, usually from 57.6 µM), for inactives: at the top dose activity change, negative = inhibition, hits mostly inhibitors; hit rate 0.7% among 1,400; also: series mostly up to about 58 µM; 0% is about no effect
GloSensor cGMP = reduces cGMP signal in GloSensor control cells; shares compounds with NPR1 antag; HEK293 GloSensor cGMP, SNP-stimulated, luminescence; Potency, µM (titrated, usually from 57.6 µM), for inactives: at the top dose activity change, negative = inhibition, most hits filed as inhibitors; hit rate 69% among 1,400; calls by dose curve; also: % is scaled to controls: 0 for no effect and ±100 for the full control effect; nearly all actives have a fitted effect of over 70% in size
* hit, by the source's call; i = inactive; ? = inconclusive; / = not tested or not shown; [ ] = another dose, or the depositor's remark. Unless noted, calls follow the shape of the dose curve; as a rule, active = well fitted curve in the direction sought with a large enough effect; inconclusive = small, poorly fitted or top-dose-only effect, or another doubt; inactive = no such curve, though single readings can be large; an effect the other way counts as inactive or inconclusive. Potency is read from the fitted curve at half-maximal effect.

SMILES | Luciferase inh | HEK cytotox | 3T3 cytotox | NPR1 antag | NPR1 antag cnf | Npr2 selectivity | FLuc inh counter | GloSensor cGMP
O=C(c1cc(F)ccc1F)N1CCC(Oc2cccnc2)C1 (stereo not drawn) | / | -9% | -22% | / | / | / | / | /
c1cnc2[nH]cc(-c3nc4ccncc4[nH]3)c2c1 | i | ? | ? | 0%[70.6 µM] | / | / | / | /
O=C(NC1CCN(Cc2ccccc2)CC1)c1cc2n(n1)CC(c1ccc(Cl)cc1)OC2 (stereo not drawn) | i | ? | ? | 10µM* | 19µM* | 17µM* | 4% | 12µM*
O=C(Nc1ccc(Oc2ccccc2)cc1)O[C@@H]1CO[C@H]2[C@@H]1OC[C@@H]2NS(=O)(=O)c1ccc2ccccc2c1 | i | ? | ? | ? | 17µM* | 15µM* | -13% | 11µM*
O=C(CC1CCCC1)N1CCC(Cc2nc(-c3ccc(F)cc3)no2)CC1 | i | ? | ? | 2.2µM* | 2.2µM* | 3.1µM* | 3% | 3.1µM*
Cc1nc(N2CCC(C(=O)Nc3ccc(F)c(Cl)c3)CC2)cc(C(F)(F)F)n1 | i | 25µM* | ? | 11µM* | 22µM* | 22µM* | 1% | 22µM*
CCOC(=O)c1ccc(CNC(=O)N2CCC3(CC2)CN(c2ccccc2)C3=O)cc1 | i | ? | ? | ? | ? | ? | -6% | ?
Fc1ccc2nc([C@H]3CCN(Cc4ncc[nH]4)C3)[nH]c2c1 | i | ? | ? | -3%[70.6 µM] | / | / | / | /
O=C(NC1CCCc2c1[nH]c1ccc(Cl)cc21)c1ccco1 (stereo not drawn) | i | -84% | ? | -8% | / | / | / | /
COc1ccc(CCNC(=O)C2CCc3nnc(CNC(C)=O)n32)cc1 (stereo not drawn) | / | -12% | -20% | / | / | / | / | /
Cc1ccccc1-c1ccc2c(n1)CN(Cc1ccccc1)C(=O)CO2 | i | ? | ? | -4%[70.6 µM] | / | / | / | /
CC(=O)N1Cc2ccccc2CC2(CCN(Cc3ccccc3)C2)C1 (stereo not drawn) | / | -17% | -4% | / | -21% | -17% | 2% | -13%
CCCS(=O)(=O)NCC1Cn2cccc2C(=O)N1Cc1ccccc1 (stereo not drawn) | i | -3% | ? | -17% | / | / | / | /
CCc1ccc(CN2CCC(O)(Cc3cc(-c4cccc(OC)c4)no3)CC2)o1 | i | ? | ? | -23% | -28% | -21% | -1% | ?
CCNC(=O)OC1CCN(C(=O)c2ccc3c(c2)OCCCO3)CC(=O)N(C)c2ccccc21 (stereo not drawn) | / | -10% | ? | / | / | / | / | /
COc1ccc(CN2C=C(C(=O)OCc3nc(-c4ccc(F)cc4)no3)C(C)=NS2(=O)=O)cc1 | i | ? | ? | ? | / | / | / | /
COc1ccc(C(CC(=O)NCCC(C)C)c2c[nH]c3ccccc23)c(OC)c1 (stereo not drawn) | i | ? | ? | -19% | / | / | / | /
COCC(=O)N1CCC[C@@H]1C(=O)N1CCCC(c2nc3ccncc3[nH]2)C1 (stereo partly drawn) | / | 1% | 1% | / | / | / | / | /
CC1=C(C(=O)OC(C)C)C(c2ccc(C)cc2C)N2C(CC(=O)N3CCCC3)=CSC2=N1 (stereo not drawn) | i | ? | ? | ? | ? | ? | -8% | ?
COc1ccc(-c2[nH]ncc2CN2CCCN(S(=O)(=O)c3ccccc3)CCC(=O)NCC2)cc1 | i | ? | ? | 4% | / | / | / | /
O=C(C1COc2ccccc2O1)N1CCN(c2cc(-c3ccc(Cl)cc3)[nH]n2)CC1 (stereo not drawn) | i | 45µM* | ? | ? | 15µM* | 22µM* | 2% | 14µM*
CC(C)NC(=O)c1nc2sccn2c1-c1ccc(F)cc1 | / | -16%[172 µM] | -33%[138 µM] | / | / | / | / | /
CCOC(=O)[C@H]1[C@@H](O)C(=O)N(C(C)C)C12CCN(C(=O)c1cc(C)oc1C)CC2 | / | -6% | ? | / | / | / | / | /
O=C(C1CC(=O)N(c2n[nH]c3ccccc23)C1)N1CCC(c2noc3cc(F)ccc23)CC1 (stereo not drawn) | i | 13µM* | 14µM* | ? | 27µM* | ? | -3% | 27µM*
COc1ccc(-c2noc(CC3CCN(C(=O)Cc4cccc(C)c4)CC3)n2)cc1 | i | 40µM* | ? | 13µM* | 22µM* | 19µM* | 4% | 17µM*
SMILES | Luciferase inh | HEK cytotox | 3T3 cytotox | NPR1 antag | NPR1 antag cnf | Npr2 selectivity | FLuc inh counter | GloSensor cGMP
O=C(c1ccccc1F)N1CCCC(Cc2nncn2CC2CC2)C1 (stereo not drawn) | / | 4% | -10% | / | / | / | / | /
Cc1nn2c(c1-c1ccnn1C(C)C)N(Cc1cccc(C#N)c1)CCC2 | i | 14µM* | 14µM* | ? | 2.8µM* | ? | -1%[86.2 µM] | ?
O=C(Nc1ccc(Oc2ccccc2)cc1)O[C@@H]1CO[C@H]2[C@@H]1OC[C@@H]2NC(=S)Nc1cccc2ccccc12 | i | ? | ? | 10µM* | 5.4µM* | 6.9µM* | -12% | 6.1µM*
CC1=NS(=O)(=O)N(C)C=C1C(=O)OCc1nc(-c2ccccc2F)no1 | i | -4% | -14% | ? | ? | ? | -2% | ?
CC1=C[C@@H](CNC(=O)NC2CCCCC2)[C@H](C(C)C)C[C@H]1Cc1nc2c(C)cccc2[nH]1 | i | -10% | -14% | 3% | / | / | / | /
CN(Cc1cccnc1)c1ccc2ncc(Nc3cccc(C(F)(F)F)c3)n2n1 | i | 40µM* | ? | 13µM* | 14µM* | 16µM* | -3%[86.2 µM] | 13µM*
O=C(CC1=C2CCCCC2N(Cc2ccccc2)C1=O)NCCN1CCCC1 (stereo not drawn) | / | i | 2% | / | / | / | / | /
Cc1nnc2ccc(N3CCC(NC(=O)c4cccc(Cl)c4)C3)nn12 (stereo not drawn) | / | -22% | ? | / | / | / | / | /
CSCc1nc(CNc2nc(C3CCCC3)nc3c2cnn3C)cs1 | i | 25µM* | ? | 8.9µM* | 15µM* | 19µM* | 0% | 12µM*
Cc1ccccc1CC(=O)N1CCN(C(=O)c2nnn3c2COC(c2ccc(Cl)cc2)C3)CC1 (stereo not drawn) | i | 28µM* | 35µM* | 14µM* | 19µM* | 22µM* | 4% | 19µM*
CCn1ncc(CN2CCCC23CCN(c2ccc(C(F)(F)F)cn2)CC3)c1C | i | ? | ? | 0% | / | / | / | /
CCc1nc2c(c(-c3ccc(O)cc3)n1)CCN(C(=O)c1ccccc1C)CC2 | / | -6% | -28% | / | / | / | / | /
